Laboratory results from PubChem BioAssay (NCI).
The panel holds about 83,000 compounds, 20% with a hit somewhere; the sample as a whole holds those more often.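 How to read the values: 0–100, growth inhibition (40 = 60% inhibited); 0, no net growth; -100 to 0, cell death (-40 = 40% of starting cells died; -100 = all dead).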 Active and inactive are the calls of the source. The calls were made as follows: active = growth percent below 10; inactive = the rest.

Columns and labels:
Assay in all cases: NCI-60 one-dose screen, 48 h (100 = growth as untreated, 0 = no growth, -100 = all killed)
Details in all cases: 10 µM unless noted
[1] = system: NCI-H23 lung
[2] = system: NCI-H322M lung
[3] = system: HOP-62 NSCLC
[4] = system: NCI-H460 lung
[5] = system: HOP-92 NSCLC
[6] = system: NCI-H522 lung
[7] = system: A549/ATCC NSCLC
[8] = system: 786-0 renal
[9] = system: COLO 205 colon
[10] = system: DU-145 prostate
[11] = system: K-562 leukemia
[12] = system: MALME-3M melanoma
[13] = system: MDA-MB-231 breast
[14] = system: RXF 393 renal
[15] = system: SF-268 CNS
[16] = system: SF-295 CNS
[17] = system: SF-539 CNS
[18] = system: UACC-257 melanoma
[19] = system: M14 melanoma
[20] = system: HCT-15 colon

Measured: growth

CCN1CCN(c2cc(C)c3cc(NC(=O)c4ccc(OC)c(OC)c4)ccc3n2)CC1
inactive: [1] 58.2% | [2] 50.7% | [3] 50.7% | [4] 25.4% | [5] 56.4% | [6] 51.8% | [7] 33.3% | [8] 49% | [9] 11.9% | [10] 34.5% | [12] 39.7% | [13] 47.9% | [14] 31.1% | [15] 50.8% | [16] 32% | [17] 45.2% | [18] 57.9% | [19] 30.2% | [20] 30.3%
active: [11] 7.23%

C#CCn1cc(C=C2C(=O)NC(=O)NC2=O)c2cc(Cl)ccc21
inactive: [1] 90.5% | [2] 87.6% | [3] 95.5% | [4] 63.1% | [5] 88.7% | [6] 71.7% | [7] 96.1% | [8] 106% | [9] 123% | [10] 87.6% | [11] 82.6% | [12] 98.4% | [13] 86.2% | [14] 72.3% | [15] 81.1% | [16] 92.6% | [17] 82.5% | [18] 94.6% | [19] 85.1% | [20] 82.8%

Oc1c(C(Nc2ccccn2)c2cccc(Oc3ccccc3)c2)ccc2cccnc12 (stereo not given)
active: [1] -73.3% | [2] -94.4% | [3] -95.7% | [4] -86.3% | [5] -86.9% | [6] -84.7% | [7] -81.8% | [8] -81.4% | [9] -90.8% | [10] -96% | [11] -64.1% | [12] -74.8% | [13] -89.3% | [14] -92% | [15] -86.7% | [16] -86.9% | [17] -93.1% | [18] -77.1% | [19] -68.6% | [20] -57.6%

Oc1[nH]c2ccccc2c1N=Nc1nnc2n1N=C(c1ccccc1)CS2
inactive: [1] 70% | [2] 104% | [3] 46.1% | [4] 83.3% | [5] 64.7% | [6] 43.6% | [7] 69.1% | [8] 82% | [9] 105% | [10] 84.1% | [11] 77.7% | [12] 103% | [13] 88.6% | [14] 82.4% | [15] 69.1% | [16] 99.9% | [17] 82.6% | [18] 79.6% | [19] 99.1% | [20] 105%

CCOc1cccc(/C=N\Nc2nc(=O)cc(C(=O)OC)s2)c1O
inactive: [1] 85.7% | [2] 54.2% | [3] 85.6% | [4] 44% | [5] 60.1% | [6] 79.3% | [7] 63.1% | [8] 83.9% | [9] 91.6% | [10] 103% | [11] 50.8% | [12] 66.8% | [13] 78.7% | [14] 97% | [15] 76% | [16] 57.5% | [17] 82.6% | [18] 78.2% | [19] 63.7% | [20] 45.6%

O=C(NCCCN1CCC(N2CCCCC2)CC1)C1=Cc2cc(Br)ccc2OC1
inactive: [1] 56.2% | [2] 69.2% | [3] 87.9% | [4] 13.8% | [5] 80.7% | [6] 31% | [7] 49.1% | [8] 53.5% | [9] 46.1% | [10] 68.7% | [11] 14.8% | [12] 97.9% | [13] 17.6% | [14] 52.3% | [15] 50.2% | [17] 87.4% | [18] 59.8% | [19] 38.7% | [20] 41.1%
active: [16] 3.29%

Clc1ccc(Oc2ccc(Nc3ncnc4onc(-c5ccccc5)c34)cc2)c(Cl)c1
inactive: [1] 89.4% | [2] 111% | [3] 104% | [4] 101% | [5] 102% | [6] 73.2% | [7] 91.2% | [8] 96.3% | [9] 105% | [10] 106% | [11] 78.1% | [12] 105% | [13] 99.7% | [14] 120% | [15] 102% | [16] 97% | [17] 98.8% | [18] 99% | [19] 95.6% | [20] 89%

S=C1NC2(c3ccccc3)CCC(=S)N2c2ccccc21 (stereo not given)
inactive: [1] 103% | [2] 95.8% | [3] 98.2% | [4] 108% | [5] 99.1% | [6] 90.7% | [7] 101% | [8] 104% | [9] 117% | [10] 115% | [11] 93.6% | [12] 99.5% | [13] 90.9% | [14] 116% | [15] 102% | [16] 107% | [17] 107% | [18] 110% | [19] 103% | [20] 102%

CCCN1C(=O)N(CCC)C2C1NN=c1s/c(=C3\C(=O)N(C(C)C)c4ccccc43)c(=O)n12 (stereo not given)
inactive: [1] 76% | [2] 78% | [3] 41.9% | [4] 35.3% | [5] 27.1% | [6] 22.4% | [7] 43.9% | [9] 43.8% | [10] 53.5% | [11] 11.3% | [12] 36.5% | [13] 41.8% | [14] 12.2% | [15] 46.8% | [16] 22.2% | [17] 23.1% | [18] 53.8% | [19] 37.8% | [20] 24.4%
active: [8] -6.03%

Cc1nc2ccccc2c(/C=C/c2ccc(F)cc2)c1C(N)=O
inactive: [1] 101% | [2] 110% | [3] 95.2% | [4] 108% | [5] 105% | [6] 94.3% | [7] 97.7% | [8] 99.8% | [9] 114% | [10] 105% | [11] 95.8% | [12] 105% | [13] 92% | [14] 106% | [15] 96.4% | [16] 102% | [17] 102% | [18] 99.9% | [19] 103% | [20] 108%

CN(C)c1ccc(/C=C/c2ccnc3c(O)cccc23)cc1
active: [4] 0.902% | [6] -10.9% | [7] 3.5% | [8] -10.5% | [11] 5.89% | [12] -2.62% | [16] -8% | [17] 2.91% | [18] -15.5% | [19] -22.5%
inactive: [1] 34.8% | [2] 28.7% | [3] 20.3% | [5] 53.5% | [9] 99.7% | [10] 13.9% | [13] 36.5% | [14] 36.1% | [15] 12.5% | [20] 26.7%

O=Cc1c(OCc2cnnn2CC(=O)Nc2ccc(Br)cc2)ccc2ccccc12
inactive: [1] 86.4% | [2] 96.1% | [3] 97.7% | [4] 97.3% | [5] 85.7% | [6] 77.2% | [7] 91.6% | [8] 102% | [9] 106% | [10] 96.9% | [11] 91.4% | [12] 88.4% | [13] 84.4% | [14] 100% | [15] 92.7% | [16] 88.9% | [17] 96.3% | [18] 87% | [19] 98.6% | [20] 80.4%

O=c1oc2ccc(I)cc2c(=O)n1-c1ccc(Br)cc1F
active: [1] 5.56% | [2] 5.24% | [3] -11.7% | [4] 2.84% | [5] -11.7% | [6] -10% | [7] 7.12% | [8] 4.56% | [11] 7.02% | [12] -26.7% | [13] -21.2% | [14] 3.07% | [15] 9.55% | [16] -58.1% | [17] 4.36% | [18] -13.6% | [19] -0.737% | [20] -7.61%
inactive: [9] 50.3% | [10] 16.6%

Oc1ccc(-c2nc(-c3ccc4oc5ccc(-c6[nH]c(-c7ccc(O)cc7)nc6-c6ccccc6)cc5c4c3)c(-c3ccccc3)[nH]2)cc1
inactive: [1] 43.9% | [2] 78.6% | [3] 73.3% | [4] 59.1% | [5] 25.7% | [6] 59.4% | [7] 65.8% | [8] 86.4% | [9] 53.8% | [10] 89% | [11] 22.7% | [12] 43.1% | [13] 59.5% | [14] 84.9% | [15] 63.5% | [16] 15.6% | [17] 79.4% | [18] 34.5% | [19] 65.5% | [20] 78.8%

CC(=O)Nc1nc2c(s1)CCc1c-2cn(S(=O)(=O)c2ccccc2)c1-c1ccccc1
inactive: [1] 82.1% | [2] 79.4% | [3] 101% | [4] 75.3% | [5] 87.4% | [6] 54.5% | [7] 53.4% | [8] 88.3% | [9] 75.3% | [10] 78.4% | [11] 37.9% | [13] 73.6% | [14] 85% | [15] 71.4% | [16] 43.5% | [17] 93.5% | [18] 93% | [19] 36.9% | [20] 51.9%
active: [12] -23.6%
